In PubChem BioAssay AID540359 (Broad Institute, 2011):
Potency and affinity values are given separately. Active and inactive are the calls of the source. No rule for the calls is given here.

target: UDP-galactopyranose mutase (Mycobacterium tuberculosis (strain ATCC 25618 / H37Rv)) (UniProt P9WIQ1); experiment: Mycobacterium tuberculosis UGM enzyme inhibition, dose response confirmation, purified biochemical assay (AID 540359); conditions: plate reader activity; series mostly up to 50 µM; activity change, negative = inhibition: at the top concentration
Sequence (P9WIQ1 whole entry, looked up): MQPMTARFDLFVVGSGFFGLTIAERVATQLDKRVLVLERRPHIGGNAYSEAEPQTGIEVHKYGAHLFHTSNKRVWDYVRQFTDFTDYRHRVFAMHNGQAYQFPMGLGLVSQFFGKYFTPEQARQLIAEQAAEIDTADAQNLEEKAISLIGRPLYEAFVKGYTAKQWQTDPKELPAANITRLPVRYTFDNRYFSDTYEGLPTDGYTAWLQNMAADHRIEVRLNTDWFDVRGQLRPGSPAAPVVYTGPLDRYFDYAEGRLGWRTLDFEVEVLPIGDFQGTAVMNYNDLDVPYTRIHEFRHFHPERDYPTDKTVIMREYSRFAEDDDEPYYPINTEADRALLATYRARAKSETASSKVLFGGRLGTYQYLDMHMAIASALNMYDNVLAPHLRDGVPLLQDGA

Structure (SMILES) | activity change, negative = inhibition
Cc1n[nH]c(=O)c2c(NC(=O)CSc3nnc(-c4ccco4)n3C)oc(C)c12 | -7.02% (inactive)
COc1ccc(CCn2c(=N)c(S(=O)(=O)c3ccc(C)cc3)cc3c(=O)n4ccccc4nc32)cc1 | -9.16% (inactive)
COC(=O)C1=CC(C(=O)c2cccs2)=NN(c2ccc(OC)cc2)C1C(=O)OC (stereo not drawn) | -9.84% (inactive)
COc1ccc(-n2c(O)c(/C=C3\C=Nc4ccc(Br)cc43)c(=O)[nH]c2=O)cc1 | -18.8% (inactive)
Cc1ccc(NC(=O)/C(C#N)=C/c2ccc(C)s2)c(C)c1 | -9.8% (inactive)
COc1ccc(N=Cc2c(O)n(-c3cccc(C)n3)c(=O)c3ccccc23)c(OC)c1 | -10.3% (inactive)
Cc1ccccc1OCCn1cc(C(=S)N2CCCC2)c2ccccc21 | -4.74% (inactive)
CCN(C(=O)COC(=O)c1ccc(O)cc1O)c1c(N)n(Cc2ccccc2)c(=O)[nH]c1=O | -2.73% (inactive)
CCOC(=O)C1CCCN(C(=O)C2c3ccccc3Oc3ccccc32)C1 (stereo not drawn) | -19.5% (inactive)
COc1ccc(-c2cc(=O)[nH]c3ccccc23)cc1 | -4.6% (inactive)
CCOc1cc(/C=C2\CCCc3c2nc2ccccc2c3C(=O)O)ccc1OC | -2.82% (inactive)
Cc1cc(C(=O)OCC(=O)Nc2c(Cl)cccc2Cl)c(C)o1 | -2.82% (inactive)
CCN(CC)C(=O)C1c2ccccc2Oc2ccccc21 | 0.397% (inactive)
CC1=Nc2ccccc2/C1=C\c1nc(-c2ccc(C(F)(F)F)cc2)oc1O | -9.96% (inactive)
COc1ccc(C(=O)Oc2ccc(Br)cc2C(=S)N2CCOCC2)cc1 | -6.52% (inactive)
COc1ccccc1NC(=O)C1CCN(S(=O)(=O)c2cccs2)CC1 | -1.77% (inactive)
COc1ccc(C(=O)NCC(=O)N2CCN(C(=O)c3ccco3)CC2)cc1[N+](=O)[O-] | -15.6% (inactive)
CC(=O)NC(Cc1ccccc1)C(=O)OCC(=O)c1ccccc1 (stereo not drawn) | -3.54% (inactive)
CCOC(=O)c1c(C)nc2ccccc2c1C | -1.7% (inactive)
N#Cc1c(-c2ccccc2)ccnc1Oc1ccccc1 | -3.15% (inactive)
COc1cccc(C(=O)OCC(=O)NCc2ccc3c(c2)OCO3)c1OC | -0.378% (inactive)
CC(=O)N1CCN(S(=O)(=O)c2cccc(C(=O)NNC(=O)Cn3nc(C)cc3C)c2)CC1 | -3.1% (inactive)
COc1ccc(N(CC(=O)N/N=C/c2ccc(-c3ccc([N+](=O)[O-])cc3)o2)S(=O)(=O)c2ccc(C)cc2)cc1 | 0.687% (inactive)
CCOc1ccc(C(=O)NC(=S)Nc2cccnc2)cc1 | -1.97% (inactive)
CCN(C(=O)COC(=O)c1cc(Cl)ccc1OC)c1c(N)n(Cc2ccccc2)c(=O)[nH]c1=O | -1.58% (inactive)
COc1ccc(/C=C/C(=O)OCC(=O)NC2CCCCCC2)cc1OC | -0.651% (inactive)
CC(C)OC(=O)CC(=O)c1sc2nc3c(cc2c1N)CN(C)CC3 | -6.78% (inactive)
N=c1n(CCN2CCCC2)c2ccccc2n1CC(O)c1ccco1 (stereo not drawn) | -7.28% (inactive)
